# The campaign covered roughly 1,600 compounds. About 1,100 (69%) were called active. Rule as the data show it: active = inhibition above about 50%; inactive = the rest. So high a share suggests a set chosen from earlier hits. A selection follows.
# Biological target: Phospholipase A2 (Homo sapiens) (UniProt P04054)
# Assay: human phospholipase A2 activity blockers – biochemical, single concentration, uHTS hits, counter-screen for ATG4B inhibitor project (AID 588402)
# Conditions: purified PLA2, NBD-C6-HPC fluorescence, 45 min; at 8.33 µM; hits give high values
# Chain of Phospholipase A2 (Homo sapiens) (P04054 whole entry, looked up): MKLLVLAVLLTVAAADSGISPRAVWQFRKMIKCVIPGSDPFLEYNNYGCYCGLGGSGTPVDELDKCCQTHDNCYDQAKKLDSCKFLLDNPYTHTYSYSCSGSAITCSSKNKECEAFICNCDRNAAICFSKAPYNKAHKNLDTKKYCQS
row,Structure (SMILES),inhibition
1,Cc1cccc(C)c1-n1c(C)cc(/C=C2\C(=O)NN(c3ccccc3)C2=O)c1C,63.7% (active)
2,COc1ccc(NC(=O)COc2ccc(C(=O)c3ccc(F)cc3)cc2)cc1S(N)(=O)=O,-4.37% (inactive)
3,Cc1ccc(NC(=O)CC2S/C(=N/N=C3\CCCc4ccccc43)NC2=O)cc1 (stereo unspecified),60% (active)
4,CCOC(=O)C(C)Sc1nc2ccccc2c(=O)n1CC1CCCCC1 (stereo unspecified),44.5% (inactive)
5,O=C1c2ccccc2C(=O)N1Cc1cc(-c2ccccc2Cl)no1,64.2% (active)
6,Cc1cccc(C)c1N1CCN(S(=O)(=O)N2CCCCC2)CC1,54.3% (active)
7,OC(CNCc1ccc(Cl)c(Cl)c1)c1ccccc1 (stereo unspecified),38.9% (inactive)
8,Cc1ccc(Oc2cc(NC(=O)CCCn3nc(C)c([N+](=O)[O-])c3C)cc([N+](=O)[O-])c2)cc1,63% (active)
9,COc1ccc(C)cc1S(=O)(=O)N(CC(=O)Nc1cccc([N+](=O)[O-])c1)c1ccc(C)cc1,86.6% (active)
10,CC(C)(C)c1ccc(OC2=CS(=O)(=O)c3ccccc32)cc1,55.9% (active)
11,CCOc1ccc(-n2c(SC(C)C(=O)OC)nc3c(c2=O)SCC3)cc1 (stereo unspecified),56.4% (active)
12,CCc1ccccc1NC(=O)/C(=C/c1ccccc1)c1ccccc1,61.7% (active)
13,O=c1c2sccc2nc(SCc2cc(=O)n3ccccc3n2)n1-c1ccc(Br)cc1,51.5% (active)
14,S=C(NCCc1ccccc1)NCc1ccccc1Cl,54.4% (active)
15,c1ccc(C2=Nc3cccc4cccc(c34)N2)cc1,58.5% (active)
16,CC1CCN(C(=O)c2ccc(CSc3ccc(Cl)cc3)cc2)CC1,58.1% (active)
17,CC1(OC(=O)C2CCCC2)C(=O)C=C2C=C(c3ccc(C#N)cc3)OC=C2C1=O (stereo unspecified),66.5% (active)
18,Cc1c(Cl)c([N+](=O)[O-])nn1Cc1ccc(C(=O)N/N=C\c2cc(Cl)ccc2O)o1,72.6% (active)
19,CC(C)c1nc(SCC(=O)Nc2cccc(C(=O)O)c2)c2c3c(sc2n1)CCCC3,70.6% (active)
20,CCOC(=O)c1c(C)[nH]c2c1-c1ccccc1C(=O)C2=O,-20.8% (inactive)
21,O=C(COC(=O)c1cc2c(s1)CCCC2)NCc1ccccc1Cl,59.3% (active)
22,COc1cccc(/C=N/Nc2ccc(S(=O)(=O)Nc3ccccc3C(=O)O)cc2[N+](=O)[O-])c1O,56.1% (active)
23,Cc1ccc(-n2c(SCC(=O)N/N=C/C=C/c3ccccc3[N+](=O)[O-])nc3ccccc3c2=O)cc1,40.7% (inactive)
24,Cc1c(Cl)cccc1NC(=S)NCc1ccc2c(c1)OCO2,62.1% (active)

row,Structure (SMILES),inhibition
1,CCCC1=Nc2cc(C(=O)NCc3ccco3)ccc2Sc2ccccc21,46.3% (inactive)
2,Cc1nn(-c2ccccc2)c(C)c1/C=N/NC(=O)CSc1nc2ccccc2c(=O)n1-c1ccccc1,31.8% (inactive)
3,COc1ccc(/C=C2/CCCc3ccccc3C2=O)cc1,53.3% (active)
4,COC(=O)c1c(NC(=O)C2CC(C)=C(C)CC2C(=O)O)sc2c1CCCCC2 (stereo unspecified),68% (active)
5,Cc1c(Cl)c([N+](=O)[O-])nn1CCCC(=O)Nc1cc(Cl)ccc1Cl,69.4% (active)
6,CCc1ccc2c(c1)C(c1ccc([N+](=O)[O-])cc1)=NNC(c1ccccc1)=N2,24.1% (inactive)
7,COc1cccc(CNc2nc(C(F)(F)F)nc3ccccc23)c1,63.6% (active)
8,O=C(O)CCn1cc(/C=C/C(=O)c2ccc(Cl)cc2)c(-c2cccc(Br)c2)n1,43.2% (inactive)
9,Fc1ccc2[nH]c3c(N4CCN(Cc5ccc6c(c5)OCO6)CC4)ncnc3c2c1,48.4% (inactive)
10,O=C(N[C@@H](Cc1c[nH]c2ccccc12)C(=O)O)OCC1c2ccccc2-c2ccccc21,72.1% (active)
11,CCOC(=O)c1c(-c2ccccc2)oc2cc(Br)c(O)c(C=O)c12,40.9% (inactive)
12,Cc1ccc(C2=Nc3c(ccc4ccccc34)C(c3ccncc3)=NN2)cc1,68.7% (active)
13,Cc1ccc(CNC(=O)c2ccccc2CCc2ccccc2)cc1,45.9% (inactive)
14,CC(C)c1ccc2c(c1)c(SC(C)(C)C)c(CC(C)(C)C(=O)O)n2Cc1ccc(Cl)cc1,57.7% (active)
15,O=C(/C=C/c1ccc(Cl)cc1)N1CCN(c2ccccc2[N+](=O)[O-])CC1,53% (active)
16,Clc1ccccc1CSc1nnc(-c2ccco2)c(-c2ccco2)n1,34.9% (inactive)
17,NC(=O)Cc1ccc2c(c1)[nH]c1ccccc12,51% (active)
18,CCN1CCN(c2c(Cl)cccc2NC(=O)c2ccc(Br)o2)CC1,61.6% (active)
19,Cc1ccc(Nc2cc(=O)n(C3CCCCC3)c(=O)[nH]2)cc1C,2.78% (inactive)
20,CN(C)Cc1ccc(F)cc1Sc1cc(Cl)ccc1Cl,42.7% (inactive)
21,O=C1C(=O)N(CC2COc3ccccc3O2)c2ccccc21 (stereo unspecified),78.5% (active)
22,CC(C)(C)C1CCc2c(sc3nc(SCC(N)=O)nc(N)c23)C1 (stereo unspecified),47.6% (inactive)
23,Cc1ccc(S(=O)(=O)N(CC(=O)Nc2cccc([N+](=O)[O-])c2)Cc2ccc(Cl)cc2)cc1,80.7% (active)
24,COC(=O)c1c(NC(=O)COC(=O)[C@@H](NS(=O)(=O)c2ccccc2)C(C)C)sc2c1CCC2,81.7% (active)

row,Structure (SMILES),inhibition
1,Cc1ncc(CC(=O)n2cc(C(=O)c3cc(Cl)ccc3O)cn2)s1,84.3% (active)
2,FC(F)(F)Oc1ccc(NC(=S)NCc2ccccc2)cc1,47.2% (inactive)
3,Cc1nc(SCC(=O)N2CCc3ccccc3C2)c2c(C)c(C)sc2n1,76.5% (active)
4,Cc1ccc(Nc2ccc(C(N)=O)cc2[N+](=O)[O-])cc1,59.4% (active)
5,CC1=C/C(=N\S(=O)(=O)c2ccccc2)C(C(C)C)=CC1=O,84.4% (active)
6,O=C(C(=O)N1CCc2ccccc2C1)c1c[nH]c2ccccc12,71% (active)
7,COc1ccc(/C=C2/SC(=O)N(CCCCCC(=O)Nc3ccccc3C(=O)O)C2=S)cc1,24.3% (inactive)
8,Cc1ccc(-c2cc(C(=O)N3CCc4ccccc4C3)no2)cc1,43.8% (inactive)
9,NC(=O)Cc1ccc2sc(-c3ccccc3)nc2c1,79.7% (active)
10,CCc1cccc(C)c1N1C(=O)CN(Cc2ccccc2)C1=S,92.4% (active)
11,O=C(CSc1nc(-c2ccccc2)cs1)Nc1cccc([N+](=O)[O-])c1,16.5% (inactive)
12,COc1ccc2c(c1)CCc1c(C(=O)N3CCc4ccccc4C3)noc1-2,47.9% (inactive)
13,COc1ccc(/C=C2\CCc3ccccc3C2=O)c(OC)c1OC,23.1% (inactive)
14,CCOc1ccc2c(c1)C(c1ccc(C)cc1)=NNC(c1ccc(C)cc1)=N2,74.7% (active)
15,CCCc1[nH]nc2c1C(c1ccc(OC(=O)c3ccco3)cc1)C(C#N)=C(N)O2 (stereo unspecified),67.4% (active)
16,CCOC(=O)N/N=C/c1cn(Cc2ccccc2Cl)c2ccccc12,48.2% (inactive)
17,Cc1cccc(C)c1N1C(=O)CN(Cc2ccccc2)C1=S,90.3% (active)
18,COc1cccc(Cn2cc(/C=N/NC(=O)c3cc(O)cc(O)c3)c3ccccc32)c1,76.6% (active)
19,O=C(N/N=C/c1coc2ccccc2c1=O)c1cc2ccccc2o1,55.8% (active)
20,O=C(O)C(c1ccccc1)N1C(=O)/C(=C\c2ccc(-c3cccc(Cl)c3)o2)SC1=S (stereo unspecified),45% (inactive)
21,Fc1cccc(Cl)c1CSc1ccc(-c2ccco2)nn1,49.5% (inactive)
22,CN(Cc1c(F)cccc1Cl)S(=O)(=O)c1cccs1,58.8% (active)
23,Cc1c(Cl)cccc1NC(=O)Nc1ccc(C(=O)N2CCCC2)cc1,56.6% (active)
24,COC(=O)N/N=C/c1cn(CCCOc2ccc(C)cc2)c2ccccc12,43% (inactive)

row,Structure (SMILES),inhibition
1,O=C(Nc1nnc(SCc2ccccc2Cl)s1)c1cccc([N+](=O)[O-])c1,57.6% (active)
2,Cc1c(NC(=S)NCc2ccc(F)cc2)cccc1[N+](=O)[O-],70.7% (active)
3,NC(=O)c1sc2nc3c(c(-c4ccccc4)c2c1N)CCC3,46.6% (inactive)
4,CCCOc1ccc2c3c(c(=O)oc2c1OCCC)CCC3,40.9% (inactive)
5,O=C(Nc1cccc(F)c1)NC1CCCc2ccccc21 (stereo unspecified),71.2% (active)
6,COc1cnc(-c2ccccn2)nc1Oc1ccc(C(C)(C)C)cc1,67.2% (active)
7,Cc1ccc(CSc2nc(-c3ccccc3)c(C#N)c(=O)[nH]2)cc1,32.1% (inactive)
8,Cc1nc2ccccc2c(-c2ccccc2)c1C(=O)c1ccccc1,81.3% (active)
9,CCc1nc(N2CCN(C(C)=O)CC2)c2c3c(sc2n1)CCCC3,52.4% (active)
10,CC(=O)c1c(C)n(-c2ccc(N(C)C)cc2)c2ccc(OCC(N)=O)cc12,82.6% (active)
11,O=C(COC(=O)/C(=C/c1cccs1)c1cccs1)NCc1ccccc1Cl,68.2% (active)
12,FC(F)(F)c1cccc(NC(=S)Nc2cccc(Cl)c2)c1,70.8% (active)
13,CCCc1nc2c(c(=O)c3ccccc3n2C)c(=O)n1C1CCCCCC1,-14.6% (inactive)
14,Oc1c(Cl)cc(Cl)c(Cl)c1Cc1c(O)c(Cl)cc(Cl)c1Cl,82.7% (active)
15,O=C1N=C(N2CCc3ccccc3C2)S/C1=C\c1ccc(O)cc1,23.3% (inactive)
16,CC(=O)Nc1ccc(C(=O)Nc2nc(-c3cc(C)n(Cc4ccccc4)c3C)cs2)cc1,38.2% (inactive)
17,Cc1ccc(N=C2NC(=O)/C(=C/C=C/c3ccco3)S2)cc1C,36.4% (inactive)
18,Cc1cccc(NC(=S)NCCc2ccc(Cl)cc2)c1C,57.9% (active)
19,Cc1cccc(C2c3[nH]c4ccccc4c3CCN2C(=O)c2cc(-c3cccn3C)n[nH]2)n1 (stereo unspecified),75.6% (active)
20,O=C1Nc2cc(Cl)c(Cl)cc2N(O)N1c1cc(Cl)cc(Cl)c1,39.8% (inactive)
21,COc1cccc(NC(=O)NCc2ccc(F)cc2)c1,52.3% (active)
22,Cc1cccc(NC(=S)Nc2ccc(Cl)c(Cl)c2)c1,60.1% (active)
23,COc1ccc(Br)cc1C(=O)NC(=S)Nc1cc(-c2nc3ccccc3[nH]2)ccc1C,74.1% (active)
24,O=C(NCc1ccccc1)[C@H]1C[C@@H]1[C@H](NP(=O)(c1ccccc1)c1ccccc1)c1ccccc1,79% (active)

# From PubChem BioAssay AID588402 (Sanford-Burnham Center for Chemical Genomics, 2011)
